This is an account of results in PubChem BioAssay (Tox21).

SMILES strings stand for the structures. Values joined by “and” are separate entries in the source; they are usually repeats but may differ in a detail not shown here. Identical values can stand only once. Records with an inconclusive call do not appear. A structure can be active in one record and inactive in another. Active and inactive are the calls of the source. Unless noted, the call rests on the fitted dose curve; in most records, active means well fitted curve in the direction sought with a large enough effect in the repeat runs; inconclusive means weak or mixed curves; inactive means no such curve, though single readings can be large; an effect the other way counts as inactive or inconclusive.

Assay [1] is described as follows: qHTS assay to identify small molecule antagonists of the estrogen related receptor (ERR) signaling pathway from Tox21 library - cell viability counter screen (AID 1224834). Further: nearly all actives have a fitted effect of over 30% in size. Further: potency means the concentration at half of the fitted maximal effect. Put shortly:
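ERR reporter cells, 2,000 per well, rested 6 h, then exposed to compound in DMSO for 17.5 hours at 37 C. Viability read as fluorescence after 30 min with CellTiter-Fluor.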
Background: In qHTS, concentration-response curves come from the screen itself.

Assay [2] concerns the target Luciferin 4-monooxygenase (Photinus pyralis) (UniProt P08659). Briefly: qHTS assay to identify small molecule inhibitors of firefly luciferase (AID 1224835). Further: nearly all actives have a fitted effect of over 25% in size. Further: potency means the concentration at half of the fitted maximal effect. Put shortly: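 Biochemical qHTS: compounds run as interplate titrations against purified firefly enzyme, with D-luciferin and ATP each at its KM concentration. Light output recorded by CCD imaging.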
Assay [3] in a line: qHTS assay to identify small molecule agonists of the constitutive androstane receptor (CAR) signaling pathway - cell viability counter screen (AID 1224836). Further: nearly all actives have a fitted effect of over 45% in size. An outline of the steps: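 Using CellTiter-Fluor, viability of HepG2 cells harbouring hCAR and CYP2B6-2.2kb was measured following 23 h incubation with a 15-concentration compound series plus PK11195 (0.75 uM final).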
Assay [4] is described as follows: qHTS assay to identify small molecule antagonists of the constitutive androstane receptor (CAR) signaling pathway - cell viability counter screen (AID 1224837). Further: nearly all actives have a fitted effect of over 45% in size. An outline of the steps:
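HepG2 cells stably carrying hCAR and CYP2B6-2.2kb reporter, stimulated with 50 nM CITCO and compounds at 15 concentrations for 23 h at 37 C. Viability measured by CellTiter-Fluor fluorescence.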

A short description of assay [5]: qHTS assay to identify small molecule antagonists of the estrogen related receptor signaling pathway with the pleiotropic PPARgamma coactivator (PGC) from Tox21 10K library - cell viability counter screen (AID 1224840; active means well fitted cell-killing curve with a large enough effect in the repeat runs, not every such curve was filed as active; further: nearly all actives have a fitted effect of over 40% in size; further: potency means the concentration at half of the fitted maximal effect). An outline of the steps: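 PGC/ERR cells (2,000/well) plated 6 h, then compound-treated for 17.5 h at 37 C. Viability measured by CellTiter-Fluor fluorescence after 30 min at 37 C, multiplexed with the pathway assay.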

Assay [6] can be described thus: qHTS assay to identify small molecule antagonists of the estrogen related receptor signaling pathway with the pleiotropic PPARgamma coactivator (PGC) from Tox21 10K library (AID 1224841; call rule not given here; further: actives are mostly falling curves and most rising ones were filed inactive; nearly all actives have a fitted effect of over 50% in size; further: potency means the concentration at half of the fitted maximal effect). An outline of the steps:
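PGC/ERR cell line, 2,000 cells/well, pre-incubated 6 hours at 37 C, then exposed to compounds for 18 hours at 37 C; luciferase read with One-Glo luminescence after 30 min at room temperature.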

A short description of assay [7]: qHTS assay to identify small molecule agonists of the estrogen related receptor signaling pathway with the pleiotropic PPARgamma coactivator (PGC) from Tox21 10K library (AID 1224842). Further: nearly all actives have a fitted effect of over 15% in size. Further: potency means the concentration at half of the fitted maximal effect. An outline of the steps: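 PGC/ERR reporter cell line, 2,000 cells per well, incubated 6 h at 37 C before 23 nL compound in DMSO was added. After 18 h at 37 C, One-Glo luminescence read following 30 min at room temperature.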

Assay [8] concerns the target Thyrotropin receptor (Homo sapiens) (UniProt P16473). Kind of assay: qHTS assay to identify small molecule agonists of the thyroid stimulating hormone receptor (TSHR) signaling pathway (AID 1224843; calls by dose curve; further: nearly all actives have a fitted effect of over 45% in size; further: potency means the concentration at half of the fitted maximal effect). An outline of the steps: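 Steps: seed 800 TSHR-HEK293 cells per well; add test compound and hold 30 min at ambient temperature; dispense cAMP-d2 then anti-cAMP cryptate; incubate 1 h at ambient; measure fluorescence intensity.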

Assay [9] can be described thus: qHTS assay to identify small molecule agonists of H2AX (AID 1224845; active means well fitted activation curve with a large enough effect in the signal ratio in the repeat runs, not every such curve was filed as active; the % refers to the signal ratio). Put shortly: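 Wild-type CHO-K1 cells, plated overnight, exposed 3hr at 37C to 15 concentrations (0.76% DMSO final). Lysed, then HTRF anti-pH2AX (S139) cryptate and anti-H2AX-d2 antibodies, 24 hr room temperature; 665/620 nm emission read.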
Assay [10] can be described thus: qHTS assay to identify small molecule agonists of H2AX - cell viability counter screen (AID 1224847; calls by dose curve; further: nearly all actives have a fitted effect of over 30% in size; further: potency means the concentration at half of the fitted maximal effect). Put shortly:
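Quantitative HTS viability measurement: CHO-K1 wild-type cells in serum (10% FBS) medium, short 3 hr drug exposure at 37C with 0.76% DMSO, CellTiter-Glo luminescent detection.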

The nature of assay [11]: qHTS assay to identify small molecule antagonists of the estrogen related receptor (ERR) signaling pathway from Tox21 library (AID 1224848). Further: nearly all actives have a fitted effect of over 50% in size. Further: potency means the concentration at half of the fitted maximal effect. An outline of the steps:
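Luminescent reporter read-out (ONE-Glo) from NTP's ERR cell line after 18 h treatment at 37 C with DMSO-dissolved Tox21 compounds; cells pre-plated 6 h beforehand at 2,000 per well.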

Assay [12] in a line: qHTS assay to identify small molecule agonists of the estrogen related receptor (ERR) signaling pathway from Tox21 library (AID 1224849; calls by dose curve; further: nearly all actives have a fitted effect of over 15% in size). Conditions: ERR reporter cell line, ONE-Glo luciferase, 18 h. An outline of the steps: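 ERR reporter cells (NTP line) pre-incubated 6 hours at 37 C, then exposed to compounds for 18 hours at 37 C. ONE-Glo luciferase luminescence was read after 30 minutes at room temperature.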

The nature of assay [13]: qHTS RealTime-Glo MT Cell Viability Assay in HepG2 cells - 24 hour (AID 1224867). Further: nearly all actives have a fitted effect of over 50% in size. Further: potency means the concentration at half of the fitted maximal effect. Put shortly:
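Viability was tracked continuously by NanoLuc luminescence from prosubstrate reduced by living HepG2 cells, at successive time points over 40 h of compound exposure. Cells with reagent were preincubated 5 h at 37 °C before compound addition.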

The nature of assay [14]: qHTS RealTime-Glo MT Cell Viability Assay in HEK293 cells - 32 hour (AID 1224868). Further: nearly all actives have a fitted effect of over 50% in size. Further: potency means the concentration at half of the fitted maximal effect. An outline of the steps: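 Viability tracked continuously by luminescence as live cells reduce a prosubstrate for NanoLuc; HEK293 cells preincubated 5 h, compound-treated at 37 C, and read at 0, 8, 16, 24, 32 and 40 h.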
Assay [15] in a line: A CellTox Green Cytotoxicity Assay to monitor cytotoxicity in HEK293 cells - 0 hour (AID 1224869). Further: nearly all actives have a fitted effect of over 50% in size. Further: potency means the concentration at half of the fitted maximal effect. An outline of the steps: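 HEK293 cells, 600/well, were preincubated 5 hours and then exposed to compounds at 37 C for up to 40 hours. A cell-impermeant cyanine dye staining dead-cell DNA was read by fluorescence at 0, 8, 16, 24, 32 and 40 h time points.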
A short description of assay [16]: qHTS assay to identify small molecule agonists of the hypoxia (HIF-1) signaling pathway - cell viability counter screen (AID 1224844; calls by dose curve; further: nearly all actives have a fitted effect of over 50% in size; further: potency means the concentration at half of the fitted maximal effect). An outline of the steps:
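HRE-bla ME-180 cells, 2,000/well in 0.5% dialyzed FBS medium, treated 17 h at 37C with compounds. Viability read in the same wells as the bla reporter, by CellTiter-Glo luminescence after 30 min at room temperature.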

A short description of assay [17]: qHTS assay to identify small molecule agonists of the hypoxia (HIF-1) signaling pathway (AID 1224846; active means well fitted activation curve with a large enough effect in the signal ratio in the repeat runs, not every such curve was filed as active; the % refers to the signal ratio). Put shortly: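 HRE-bla ME-180 beta-lactamase reporter cells in medium with 0.5% dialyzed FBS, pre-incubated 5 h then exposed to compounds 17 h at 37C, 5% CO2; reporter induction read with CCF4-AM FRET substrate.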
Assay [18] deals with Nuclear receptor subfamily 1 group I member 3 (Homo sapiens) (UniProt Q14994). Kind of assay: qHTS assay to identify small molecule antagonists of the constitutive androstane receptor (CAR) signaling pathway (AID 1224838). Further: nearly all actives have a fitted effect of over 40% in size. Further: potency means the concentration at half of the fitted maximal effect. An outline of the steps: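 HepG2 cells stably carrying hCAR and a CYP2B6-2.2kb luciferase reporter, seeded 4 hrs before compound (15 concentrations). Stimulated with 50 nM CITCO for 24 hr at 37 C. ONE-Glo luminescence read after 30 min at room temperature.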
Chain of Nuclear receptor subfamily 1 group I member 3 (Homo sapiens) (Q14994 whole entry, looked up): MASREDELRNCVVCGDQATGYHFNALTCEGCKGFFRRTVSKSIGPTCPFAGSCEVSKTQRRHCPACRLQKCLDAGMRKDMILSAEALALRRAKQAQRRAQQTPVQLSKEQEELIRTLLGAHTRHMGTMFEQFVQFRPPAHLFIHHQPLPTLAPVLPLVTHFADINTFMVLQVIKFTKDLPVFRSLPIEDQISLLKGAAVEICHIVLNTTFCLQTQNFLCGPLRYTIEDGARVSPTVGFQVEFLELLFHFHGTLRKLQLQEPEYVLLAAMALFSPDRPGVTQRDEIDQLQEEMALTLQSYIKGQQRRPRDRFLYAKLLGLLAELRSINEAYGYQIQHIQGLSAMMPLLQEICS

Assay [19] shares this target. Kind of assay: qHTS assay to identify small molecule agonists of the constitutive androstane receptor (CAR) signaling pathway (AID 1224839). Further: nearly all actives have a fitted effect of over 15% in size. Further: potency means the concentration at half of the fitted maximal effect. Put shortly:
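Double-stable HepG2 cells (hCAR, CYP2B6-2.2kb) seeded 4 h before compound addition. Exposure 24 h with 0.75 uM PK11195 final. Luciferase detected by ONE-Glo.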
On the % scale 0 is the no-effect control and ±100 the full control effect.

Chain of Luciferin 4-monooxygenase (Photinus pyralis) (P08659 whole entry, looked up): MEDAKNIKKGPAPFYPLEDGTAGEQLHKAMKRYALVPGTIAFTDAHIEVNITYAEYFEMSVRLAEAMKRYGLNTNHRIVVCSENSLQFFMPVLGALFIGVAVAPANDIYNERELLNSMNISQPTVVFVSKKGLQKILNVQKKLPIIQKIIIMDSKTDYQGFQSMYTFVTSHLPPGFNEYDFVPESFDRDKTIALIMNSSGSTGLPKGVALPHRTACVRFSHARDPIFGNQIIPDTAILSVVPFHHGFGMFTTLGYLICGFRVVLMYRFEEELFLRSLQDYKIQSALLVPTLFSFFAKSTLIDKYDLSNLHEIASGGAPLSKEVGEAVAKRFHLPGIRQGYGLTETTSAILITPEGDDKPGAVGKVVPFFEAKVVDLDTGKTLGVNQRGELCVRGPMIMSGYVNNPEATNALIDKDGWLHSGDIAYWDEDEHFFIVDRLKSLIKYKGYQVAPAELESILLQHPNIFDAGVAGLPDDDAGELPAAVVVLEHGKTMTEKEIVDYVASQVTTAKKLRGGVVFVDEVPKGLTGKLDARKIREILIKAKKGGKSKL
Chain of Thyrotropin receptor (Homo sapiens) (P16473 whole entry, looked up): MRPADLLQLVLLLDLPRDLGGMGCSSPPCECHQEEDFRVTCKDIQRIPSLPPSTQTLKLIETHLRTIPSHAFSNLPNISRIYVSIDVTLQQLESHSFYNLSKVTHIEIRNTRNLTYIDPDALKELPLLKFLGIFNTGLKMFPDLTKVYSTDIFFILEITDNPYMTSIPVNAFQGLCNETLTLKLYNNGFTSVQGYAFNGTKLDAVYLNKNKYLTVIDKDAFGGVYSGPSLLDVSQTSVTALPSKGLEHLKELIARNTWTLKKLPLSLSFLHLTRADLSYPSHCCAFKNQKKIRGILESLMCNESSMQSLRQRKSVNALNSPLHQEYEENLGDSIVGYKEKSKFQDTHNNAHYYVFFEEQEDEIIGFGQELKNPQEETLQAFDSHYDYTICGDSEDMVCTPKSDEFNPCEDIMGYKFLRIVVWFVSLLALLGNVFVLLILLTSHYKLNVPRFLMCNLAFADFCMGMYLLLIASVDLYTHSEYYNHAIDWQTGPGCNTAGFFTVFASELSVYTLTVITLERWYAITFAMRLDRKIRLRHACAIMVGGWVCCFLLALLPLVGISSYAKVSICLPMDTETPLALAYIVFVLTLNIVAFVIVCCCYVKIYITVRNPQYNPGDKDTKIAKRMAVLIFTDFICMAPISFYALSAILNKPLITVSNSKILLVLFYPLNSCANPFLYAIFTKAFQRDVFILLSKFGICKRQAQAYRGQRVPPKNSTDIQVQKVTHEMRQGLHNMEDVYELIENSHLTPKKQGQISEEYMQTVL

Take `CC(C)(c1cc(Cl)c(O)c(Cl)c1)c1cc(Cl)c(O)c(Cl)c1`: the Potency result in assay [1], in assay [2], in assay [3], in assay [4], in [5] and in [6] was “inactive” in each case. In addition, the Potency entry in assay [7], in assay [8], in assay [9], in assay [10], in assay [11] and in assay [13] was “inactive” throughout. Further, the Potency result in assay [14] and in assay [15] was “inactive” in each case. For the same compound, in [12] (at 92.4 µM (top of the series)), the activity change, positive = activation is -0.444% (inactive) and -2.89% (inactive).

On to `NC(=S)Nc1ccccc1`, for which the Potency in assay [1] is 22 µM (active) and inactive; in assay [14], 5.59 µM (active) and inactive; in assay [15] it was 49.8 µM (active) and inactive. Further, the Potency entry in [2], in [3], in assay [4], in assay [5], in assay [8] and in [16] was “inactive” in each case. The Potency result in assay [10] and in assay [13] was “inactive” each time. The call in assay [17] was inactive.

Turning to `Cc1ccc2c(c1N)C(=O)c1ccccc1C2=O`, the Potency was 30.3 µM (active) in assay [1]; 3.95 µM (active) and 5.64 µM (active) in [2]; 4.28 µM (active) and 7.7 µM (active) in assay [19]; 19.1 µM (active) and 9.69 µM (active) in [7]; 8.62 µM (active) and 7.76 µM (active) in [14]. Besides, the Potency result in [18], in assay [5], in [6], in assay [8], in assay [16] and in assay [9] was “inactive” throughout. For the same compound, the Potency entry in [10], in assay [11], in [13] and in [15] was “inactive” each time. Besides, the compound was classed as inactive in assay [17]. Besides, in assay [12] (at 92.4 µM (top of the series)), the activity change, positive = activation was 82.1% (active) and 70.5% (active).

On to `O=C(O)CC[N+](=O)[O-]`, for which the Potency entry in assay [1], in [2], in [3], in assay [4], in assay [5] and in assay [16] was “inactive” throughout. Moreover, the Potency entry in [9], in assay [10], in assay [13], in [14] and in [15] was “inactive” throughout.

Turning to `Oc1cc(Cl)ccc1Oc1ccc(Cl)cc1Cl`, the Potency was 24.9 µM (active) and 29.8 µM (active) in [1]; 55.8 µM (active) and inactive in [18]; 24.9 µM (active) in assay [5]; 33.2 µM (active) in assay [6]; 50.1 µM (active) and inactive in assay [16]; 51.7 µM (active) and 43.8 µM (active) in assay [10]. Further, the Potency in [11] was 11.1 µM (active) and 18.8 µM (active); in assay [13], 42.2 µM [cytotoxic] (active) and 23.9 µM (active); in assay [14], 20 µM (active). The Potency entry in assay [2], in assay [19], in assay [7], in assay [9] and in assay [15] was “inactive” each time. Also, the activity change, positive = activation is -45.8% (inactive) in assay [12] (at 42.5 µM (top of the series)) and -47.1% (inactive) in assay [12] (at 92.4 µM (top of the series)).

Consider `CCCCCCCCCCCOC(=O)c1ccccc1C(=O)OCCCCCCCCCCC`, for which the Potency entry in assay [1], in assay [2], in [3], in assay [4], in assay [5] and in assay [8] was “inactive” throughout. The Potency entry in assay [16], in assay [10], in assay [13], in assay [14] and in [15] was “inactive” in each case. For the same compound, the call in assay [17] was inactive.

Turning to `S=C1NCCN1`, the Potency result in [1], in assay [3], in assay [4], in assay [5], in assay [16] and in assay [10] was “inactive” in each case. The Potency result in [13], in assay [14] and in assay [15] was “inactive” in each case. In [8], the Potency is 1.69 µM (active) and inactive. Also, the compound was called inactive in [17].

As for `C[C@]12CCC(=O)C[C@@H]1CC[C@@H]1[C@@H]2CC[C@]2(C)[C@@H](O)CC[C@@H]12`, the Potency in [1] was 48 µM (active) and inactive; in assay [10], 79.1 µM (active); in [14] it was 21.6 µM (active). The Potency entry in assay [3], in assay [4], in [5], in [16], in [13] and in assay [15] was “inactive” each time.
